Rows were chosen to be rich in hits. Some 27% of all compounds tested hit in one or more screens of this group.
CYP2C19 activ: activators of human cytochrome P450 2C19. P33261. recombinant CYP2C19, luciferin-H EGE luminescence; stronger effect = higher value; 0 = fully inhibited enzyme, 1 = untreated enzyme. activation factor at 5 µM. 96,000 tested, under 10 active. AID 1025;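 active means activation factor of at least 2 at 5 µM in the primary screen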
Target sequence (P33261 whole entry, looked up): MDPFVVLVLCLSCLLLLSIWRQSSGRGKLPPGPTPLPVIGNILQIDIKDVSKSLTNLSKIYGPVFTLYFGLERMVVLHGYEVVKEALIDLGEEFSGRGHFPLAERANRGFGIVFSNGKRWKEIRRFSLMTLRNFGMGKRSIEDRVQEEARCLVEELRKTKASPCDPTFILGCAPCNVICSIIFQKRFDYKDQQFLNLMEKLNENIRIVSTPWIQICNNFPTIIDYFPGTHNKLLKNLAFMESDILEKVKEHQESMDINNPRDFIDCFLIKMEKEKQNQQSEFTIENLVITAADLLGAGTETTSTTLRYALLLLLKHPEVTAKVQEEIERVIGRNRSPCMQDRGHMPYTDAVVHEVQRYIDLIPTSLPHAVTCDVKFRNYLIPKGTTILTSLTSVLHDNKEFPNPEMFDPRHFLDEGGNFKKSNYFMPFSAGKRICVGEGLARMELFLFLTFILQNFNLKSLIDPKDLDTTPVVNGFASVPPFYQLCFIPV
CYP2C9 inhib: blocks human cytochrome P450 2C9. P11712. CYP2C9 Supersomes, luciferin-H conversion, luminescence. inhibition, % at 5 µM. 96,000 compounds, 20% hits. AID 777;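 active means blocking of liver enzyme CYP2C9 beyond about 50% at 5 µM, limit read from the data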
CYP2C9 act: CYP2C9 (human) activation | P11712 | recombinant CYP2C9, luciferin-H conversion, luminescence; stronger effect = higher value; factor 1 = untreated enzyme, 0 = blocked | activation factor at 5 µM | 96,000 compounds, 1.4% hits | AID 1024;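 active means activation factor of 2 or more for CYP2C9 at a 5 µM dose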
Cav3 T inh: inhibitors of human Cav3.2 T-type calcium channel; O95180; Cav3.2-expressing cells, Fluo-4 calcium fluorescence FDSS; stronger effect = lower value; B-score at 10 µM; 100,000 compounds, 4% hits; AID 449739;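 active means single-dose well whose peak fluorescence ratio is a statistical outlier from its plate by either plate-standardised score or position-corrected B-score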
CYP2C19 inh: blocks human cytochrome P450 2C19. 96,000 compounds, 21% hits. CYP2C19 Supersomes, luciferin-H EGE luminescence, 30 min. inhibition, % at 5 µM;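 active means CYP2C19 inhibition above a set limit at 5 µM in the primary screen, cut at about 50% in these data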
Hits are given with their value.

CCn1c(SCc2ccccc2Cl)nc2ccccc21 was read as CYP2C19 activ inactive, CYP2C9 inhib inactive, CYP2C9 act inactive, Cav3 T inh inactive and CYP2C19 inh inactive.
Screening CCN(C(=O)Cn1c(=O)oc2ccccc21)C1CCS(=O)(=O)C1 (stereo not drawn) returned CYP2C19 activ inactive, CYP2C9 inhib inactive, CYP2C9 act inactive, Cav3 T inh inactive and CYP2C19 inh inactive.
`CCCCNC(=O)c1onc(CSc2ccccn2)c1C(=O)NCCCC` gave Cav3 T inh inactive.
For CCc1ccc(N2C(=O)c3sc4nnc(-c5ccccc5)c(=O)n4c3C2=O)cc1 the results were CYP2C19 activ inactive, CYP2C9 inhib 64, CYP2C9 act inactive, Cav3 T inh inactive and CYP2C19 inh inactive.
For COc1ccccc1N1CCN(C(=O)c2cnn3cccnc23)CC1 the results were CYP2C19 activ inactive, CYP2C9 inhib inactive, CYP2C9 act inactive and CYP2C19 inh inactive.
`COc1cc(CCC(=O)N2CCN(S(=O)(=O)c3ccc(C)c(C)c3)CC2)cc(OC)c1OC` gave CYP2C19 activ inactive, CYP2C9 inhib inactive, CYP2C9 act inactive, Cav3 T inh inactive and CYP2C19 inh 56.
O=C(OCc1nnn(Cc2ccccc2)c1-c1c(COC(=O)c2ccccc2)nnn1Cc1ccccc1)c1ccccc1 was read as Cav3 T inh inactive.
Screening O=C(NCCC1=CCCCC1)C(c1ccccc1)c1ccccc1 returned CYP2C19 activ inactive, CYP2C9 inhib inactive, CYP2C9 act inactive, Cav3 T inh inactive and CYP2C19 inh inactive.
For Cc1ccc(S(=O)(=O)N2CCN(C(=O)CCC(=O)OCC(=O)Nc3cccc(C#N)c3)CC2)cc1 the results were CYP2C19 activ inactive, CYP2C9 inhib 75, CYP2C9 act inactive, Cav3 T inh inactive and CYP2C19 inh 78.
Screening COCCn1c(SCC(=O)Nc2nnc(C)s2)nnc1-c1c[nH]c2ccccc12 returned CYP2C19 activ inactive, CYP2C9 inhib 51, CYP2C9 act inactive, Cav3 T inh inactive and CYP2C19 inh inactive.
For COC(=O)c1ccc(CS(=O)(=O)c2ccccc2C)o1 the results were Cav3 T inh inactive.
COc1ccc(S(=O)(=O)N2CCCC(C(=O)NCc3ccncc3)C2)cc1Cl (stereo not drawn) was read as CYP2C19 activ inactive, CYP2C9 inhib 98, CYP2C9 act inactive, Cav3 T inh inactive and CYP2C19 inh 100.
Screening O=C(CCS(=O)(=O)c1cccs1)NC1CCCCCC1 returned CYP2C19 activ inactive, CYP2C9 inhib inactive, CYP2C9 act inactive, Cav3 T inh inactive and CYP2C19 inh inactive.
`Cc1c(Br)cc(C(=O)N2CCN(CCO)CC2)c(C)c1C` gave CYP2C19 activ inactive, CYP2C9 inhib inactive, CYP2C9 act inactive, Cav3 T inh inactive and CYP2C19 inh inactive.
Cc1ccc(NC(=O)c2cc([N+](=O)[O-])ccc2NCc2cccnc2)cc1Cl was read as CYP2C19 activ inactive, CYP2C9 inhib 92, CYP2C9 act inactive, Cav3 T inh inactive and CYP2C19 inh 85.
Screening COCCn1nnnc1C(C(C)C)N1CCC(Cc2ccccc2)CC1 (stereo not drawn) returned CYP2C19 activ inactive, CYP2C9 inhib 56, CYP2C9 act inactive, Cav3 T inh inactive and CYP2C19 inh 91.
For COc1ccc(-c2[nH]ncc2/C=C(/C#N)C(=O)NC2CCCCCC2)cc1 the results were CYP2C19 activ inactive, CYP2C9 inhib inactive, CYP2C9 act inactive, Cav3 T inh inactive and CYP2C19 inh inactive.
Screening Oc1[nH]c2ccccc2c1/C=N/c1nccs1 returned CYP2C19 activ inactive, CYP2C9 inhib inactive, CYP2C9 act inactive and CYP2C19 inh 53.4.
For CCOC(=O)C1=C(C)N=C2SCCC(=O)N2[C@@H]1/C=C/c1ccccc1 the results were CYP2C19 activ inactive, CYP2C9 inhib inactive, CYP2C9 act inactive, Cav3 T inh -4.79 and CYP2C19 inh inactive.
Screening CCOC(=O)c1c(NC(=O)CNCCO)sc(C)c1C returned CYP2C19 activ inactive, CYP2C9 inhib 65, CYP2C9 act inactive, Cav3 T inh inactive and CYP2C19 inh inactive.
Screening CCc1ccc(S(=O)(=O)NCc2csc(-c3ccccc3)n2)s1 returned CYP2C19 activ inactive, CYP2C9 inhib 76.2, CYP2C9 act inactive, Cav3 T inh -3.19 and CYP2C19 inh inactive.
`COc1ccc(S(=O)(=O)N2CCN(Cc3c[nH]c4ccccc34)CC2)cc1` gave CYP2C19 activ inactive, CYP2C9 inhib inactive, CYP2C9 act inactive, Cav3 T inh inactive and CYP2C19 inh 52.
CCN(C(=O)COC(=O)C(Cc1ccccc1)N1C(=O)c2ccccc2C1=O)C1CCS(=O)(=O)C1 (stereo not drawn) was read as CYP2C19 activ inactive, CYP2C9 inhib inactive, CYP2C9 act inactive, Cav3 T inh inactive and CYP2C19 inh inactive.
CCOc1ccc2cc(/C=C/C(=O)c3ccco3)c(Cl)nc2c1 was read as CYP2C19 activ inactive, CYP2C9 inhib inactive, CYP2C9 act inactive and CYP2C19 inh inactive.
